From PubChem BioAssay AID1508622 (National Center for Advancing Translational Sciences (NCATS), 2021)
Values without a mark were called inactive. Calls of active or inactive are those of the source. Calls come from the whole dose curve; as a rule, active = well fitted activation curve with a large enough effect; inconclusive = small, poorly fitted or top-dose-only effect; inactive = no such curve, though single readings can be large or run the other way.

test: Confirmatory qHTS for Identification of Small Molecule Activators of Huntingtin-Antisense Promoter Activity; conditions: HEK293 HTT-AS promoter firefly luciferase reporter, 24 h; series mostly up to 57.5 µM; activity change, positive = activation: at the top concentration
Outline: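 2,500 luciferase reporter HEK293 cells/well; 24 h culture; cpds up to 57.5 uM final, PTC124 50 uM ctrl; 24 h, 37C; Dual-Glo FLuc reagent, 10 min RT; lum. Norm.: vehicle 0%, zero RLU -100%.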
Potency is the fitted concentration of half-maximal effect.

| SMILES | activity change, positive = activation [%] | Potency |
| --- | --- | --- |
| O=C(O)c1cc(-n2c(/C=C\c3ccc(F)cc3)nc3ccccc3c2=O)ccc1Cl | 19.3 | – |
| CCS(=O)(=O)c1ncc(Cl)c(C(=O)NCc2ccc(OC)cc2)n1 | -95.5 | – |
| Fc1ccc(-c2csc(=Nc3cccc(C(F)(F)F)c3)n2Cc2ccc3c(c2)OCO3)cc1 | -30.8 | – |
| CC(C)c1ccc(Cc2cnc(NC(=O)c3ccc4c(c3)CC(c3ccccc3)OC4=O)s2)cc1 (centres undefined) | -64.6 | – |
| O=C(Nc1ccc(Oc2ccccc2)cc1)C1CCN(S(=O)(=O)c2ccccc2)CC1 | -51.1 | – |
| Cc1cc(C)c(NS(=O)(=O)c2ccc(-c3cnc(C4CC4)o3)cc2)c(C)c1 | -43.6 | – |
| CCc1ccc(NS(=O)(=O)c2c(C)nc3sc(CC)nn3c2=O)cc1 | -21.7 | – |
| COc1ccc(NC(=O)c2cc(S(=O)(=O)NCCC3=CCCCC3)ccc2F)cc1 | -95.1 | – |
| CC(C)OCc1cc(CN2CCN(c3ccccc3)CC2)c(O)c2ncccc12 | -34.5 | – |
| COc1ccc(Nc2sc(C(=O)c3ccccc3)c(N)c2C(=O)Nc2cc(C)ccc2C)c(OC)c1 | -37.6 | – |
| CN(C)Cc1c(C(=O)NCCOc2ccc(C(=O)NO)cc2)oc2ccccc12 | – | 7.57 µM (active) |
| Cc1ccc2onc(CC(=O)N3CCN(c4cc(Cl)ccc4C)CC3)c2c1 | -8.46 | – |
| COc1ccc(CCNC(=O)c2c(C)nn(-c3ccc(F)cc3)c2-n2cccc2)cc1OC | -32.3 | – |
| COc1ccc(CCNC(=O)c2cc3sccc3n2Cc2ccc(Cl)cc2)cc1OC | -23.9 | – |
| COc1ccc(-c2onc(C)c2C)cc1S(=O)(=O)N1CCc2ccccc21 | -80.5 | – |
| COc1ccccc1CCNC(=O)c1ccc(-c2nc(CSc3ccc(C)cc3)c(C)o2)cc1 | -5.99 | – |
| O=S(=O)(Nc1ccc(OC(F)(F)F)cc1)c1ccc(N2CCCCS2(=O)=O)cc1 | -94.4 | – |
| CCOc1ccccc1CNC(=O)c1cc2c(=O)n(Cc3ccccc3)ccc2nc1C | -35.4 | – |
| O=C(Nc1cccc(C(F)(F)F)c1)C1CCCN1S(=O)(=O)c1cccc2nsnc12 (centres undefined) | -92.3 | – |
| CCOc1ccc(CCNC(=O)c2cc3c(-c4cccc(OC)c4)nn(C)c3s2)cc1OCC | -43.8 | – |

| SMILES | activity change, positive = activation [%] | Potency |
| --- | --- | --- |
| CC(=O)c1c(C)oc2ccc(N(C(=O)c3ccncc3)S(=O)(=O)c3ccc(F)cc3C)cc12 | -60.5 | – |
| COc1cc(OC)cc(C(=O)Nc2ccc3c(c2)CCCN3C(=O)c2cccs2)c1 | -33.5 | – |
| O=C(NCCc1nc2ccccc2n1CCCOc1ccc(Cl)cc1)C1CCCCC1 | -46 | – |
| Cc1ccc(C)c(N2CCN(C(=O)C3CCN(c4nc(-c5ccc(C(C)C)cc5)no4)CC3)CC2)c1 | -94.5 | – |
| COc1ccc(CCNC(=O)c2ccc3c(c2)N(Cc2ccc(F)cc2)CCS3)cc1OC | -33.8 | – |
| O=C(NCC(c1ccccc1)c1ccccc1)c1nn(-c2ccccc2F)nc1CO | -65.2 | – |
| COc1ccc(OC2CCN(S(=O)(=O)c3ccc(OC)cc3)CC2)cc1 | -45.6 | – |
| CCCCc1nc2cc(C=CC(=O)NO)ccc2n1CCN(CC)CC | – | 8.49 µM (active) |
| Cc1ccc(C)c(NC(=O)CSc2nnc(-c3cc4occc4n3C)n2-c2ccccc2C)c1 | -19.7 | – |
| CCOC(=O)C1=C(CN(C)Cc2ccccc2)NC(=O)NC1c1ccc(OC)cc1 (centres undefined) | -37.5 | – |
| COc1ccc(C(=O)Nc2nc(-c3nnn(-c4ccc(F)cc4F)c3C)ns2)cc1 | -24.9 | – |
| CC(=O)N1CCCc2cc(S(=O)(=O)N3CCCC(C(=O)N4CCN(c5ccccc5)CC4)C3)ccc21 (centres undefined) | -51.9 | – |
| CCc1c(C)sc2c1CCN(Cc1ccccc1F)C2c1ccccc1 (centres undefined) | -23.1 | – |
| Cc1cc(Nc2sc(C(=O)c3ccc(F)cc3)c(N)c2C(=O)Nc2ccc(F)cc2)ccc1Cl | -75.4 | – |
| N#CCNC(=O)c1ccc(-c2ccnc(Nc3ccc(N4CCOCC4)cc3)n2)cc1 | -24.8 | – |
| COc1ccc(CNC(=O)c2cccc(N3CCCS3(=O)=O)c2)cc1OC | -95.9 | – |
| COc1ccc(NS(=O)(=O)c2ccc(N3CCCCS3(=O)=O)cc2)cc1Cl | -94 | – |
| Cc1ccc(C)c(OCCCC(C)(C)C(=O)O)c1 | 8.19 | – |
| CC(C)(C)C(=O)NCCc1nc2ccccc2n1CCCCOc1ccccc1 | -29.6 | – |
